An excerpt weighted towards active compounds, which were near 6% of everything screened.
Tau fluor counter: counter-screen for tau fibril formation inhibitors. Potency, µM (highest dose often 57.7 µM). tau K18 P301L Alexa594 fluorescence, heparin fibrillization. AID 1463. 280,000 tested, 0.93% active; also: nearly all actives have a fitted effect of over 55% in size
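Human tau K18 P301L (15 uM unlabeled, 0.24 uM Alexa 594-labeled) in 100 mM sodium acetate pH 7 with 20 uM heparin, 6 hr at 37 C. ThT 30 uM added, 1 hr ambient; Alexa 594 FP and total fluorescence read at 555/632 nm.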
Tau fibril ThT: blocks human tau fibril formation measured by thioflavin T; recombinant tau K18 P301L, heparin-induced fibrillization, ThT fluorescence; P10636; 270,000 tested, 2.1% active; Potency, µM (doses to about 57.4 µM), actives largely listed as inhibitors; AID 1460; also: nearly all actives have a fitted effect of over 55% in size
Target sequence (P10636 561-689 P618L limits assumed): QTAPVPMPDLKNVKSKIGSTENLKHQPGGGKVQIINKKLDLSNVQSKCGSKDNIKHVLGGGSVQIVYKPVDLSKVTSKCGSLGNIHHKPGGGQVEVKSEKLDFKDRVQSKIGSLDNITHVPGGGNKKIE
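Fibril formation assay: tau K18 P301L at 15 uM with trace Alexa 594 label, heparin inducer 20 uM, pH 7 sodium acetate buffer, 37 C for 6 hr; endpoint ThT signal.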
PLK1 PBD inh: inhibitors of human PLK1 polo-box domain binding | 360,000 tested, 2.8% active | Potency, µM, hits mostly inhibitors | Plk1 PBD binding of FITC phosphopeptide, fluorescence polarization | P53350 | AID 720504; also: series mostly up to about 57 µM; nearly all actives have a fitted effect of over 65% in size
Target sequence (P53350 whole entry, looked up, the tested form may be a part): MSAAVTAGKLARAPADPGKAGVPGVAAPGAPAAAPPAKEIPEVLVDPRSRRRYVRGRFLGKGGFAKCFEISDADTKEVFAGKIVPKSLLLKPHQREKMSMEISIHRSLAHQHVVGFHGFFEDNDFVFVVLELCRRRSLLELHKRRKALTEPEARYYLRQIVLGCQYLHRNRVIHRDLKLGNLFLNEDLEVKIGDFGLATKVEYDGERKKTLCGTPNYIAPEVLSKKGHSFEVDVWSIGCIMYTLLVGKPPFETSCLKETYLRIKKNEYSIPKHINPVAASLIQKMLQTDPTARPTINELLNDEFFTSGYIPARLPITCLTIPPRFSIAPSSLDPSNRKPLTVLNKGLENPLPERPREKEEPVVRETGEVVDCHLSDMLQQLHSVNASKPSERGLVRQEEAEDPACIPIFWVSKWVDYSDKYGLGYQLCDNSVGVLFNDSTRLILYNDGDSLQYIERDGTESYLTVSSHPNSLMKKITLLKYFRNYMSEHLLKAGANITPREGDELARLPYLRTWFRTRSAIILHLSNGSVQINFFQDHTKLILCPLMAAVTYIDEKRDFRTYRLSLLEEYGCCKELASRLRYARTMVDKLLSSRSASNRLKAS
VDR inhibitor: blocks the human vitamin D receptor; P11473; VDR-SRC2-3 peptide fluorescence polarization, 2 h; Potency, µM, hits mostly inhibitors; 400,000 tested, 0.93% active; AID 504847
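Fluorescence polarization assay of small-molecule disruption of VDR binding to coregulator peptide SRC2-3. Compounds and controls pin-transferred, then read after 2 h incubation at ambient room temperature.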
Tau FP inhib: blocks human tau fibril formation measured by polarization. Potency, µM (top dose mostly 57.7 µM), hits mostly inhibitors. 280,000 tested, 0.39% active. K18 P301L tau heparin fibrillization, Alexa594 FP, 6 h. P10636. AID 1468; also: nearly all actives have a fitted effect of over 55% in size
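Quantitative HTS format: compounds meet 15 uM recombinant K18 P301L tau and Alexa 594-tau tracer in 100 mM sodium acetate pH 7; 20 uM heparin triggers fibrillization at 37 C over 6 hr; FP gives the signal.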
Sfp inh: blocks B. subtilis Sfp PPTase activity | 310,000 tested, 3.5% active | Q9F4F7 | AID 1490 | Biochemical Sfp PPTase activity, qHTS | Potency, µM, usual class: inhibitors;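 also: the enzyme is Sfp with the accession as filed and its product quenches rhodamine fluorescence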
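Reaction rates are the 30-min fluorescence difference (ex 525, em 598 nm) in wells containing 15 nM Sfp, 5 uM rhodamine-CoA and 12.5 uM BHQ-2-YbbR at pH 7.6 with 10 mM MgCl2.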
A number is an active result; - = inactive; ? = inconclusive; . = no result given; [ ] = remark or other dose. Calls follow the shape of the dose curve; as a rule, active = well fitted curve in the direction sought with a large enough effect; inconclusive = small, poorly fitted or top-dose-only effect, or another doubt; inactive = no such curve, though single readings can be large; an effect the other way counts as inactive or inconclusive.

SMILES | Tau fluor counter | Tau fibril ThT | PLK1 PBD inh | VDR inhibitor | Tau FP inhib | Sfp inh
CCCCC(=Nc1ccc(N)cc1)C1=C(O)C(C(=O)OC)C(C)(C)CC1=O (stereo not given) | 7.9µM[quencher] | 10µM | - | ? | 25µM | -
O=[N+]([O-])c1ccc(Cl)c(-c2ccc(/C=N/n3cnnc3)o2)c1 | . | . | - | - | . | -
CCCCOc1ccc(/C=C/C(=O)OCC(=O)NC2CCS(=O)(=O)C2)cc1OCC (stereo not given) | . | . | - | - | . | .
CC[C@@H]1OC(=O)[C@H](C)[C@H](O[C@@H]2C[C@](C)(OC)[C@H](O)[C@H](C)O2)[C@H](C)[C@H](O[C@@H]2O[C@@H](C)C[C@@H](N(C)C)[C@@H]2O)[C@](C)(O)C[C@H](C)C(=O)[C@H](C)[C@H](O)[C@]1(C)O | . | . | . | - | . | -
COC(=O)c1cc2sccc2n1Cc1nc(-c2cccc(Br)c2)oc1C | - | - | . | - | - | .
O=C(O)c1ccc(COc2ccccc2C=C2C(=O)c3ccccc3C2=O)cc1 | - | ? | 0.47µM | ? | - | -
Cc1ccc(S(=O)(=O)N(C)CCN(C)c2nc(-c3cccs3)nc3ccccc23)cc1 | . | . | . | - | . | .
COc1cc(Cl)c(C)cc1Nc1ncnc2c1nc1n2CCCC1 | - | ? | . | - | - | .
Cc1cccc(N/N=C/c2ccccc2O)c1 | 15.8µM[quencher] | ? | - | - | ? | -
COc1ccccc1Nc1c2c(nc3ccc(NC(=O)c4cccc(F)c4)cc13)CCCC2 | ? | ? | . | - | - | .
CC1(C)Cc2c(c(-c3ccco3)nc3sc4c(NCCO)ncnc4c23)CO1 | - | - | - | - | - | 50µM
COc1ccc(N=N/C(C(C)=O)=C(/C)O)cc1 | - | 15.8µM | - | - | - | -
COc1ccc(N2C(=O)CC(Nc3ccc(N4CCOCC4)cc3)C2=O)c(OC)c1 (stereo not given) | - | ? | - | - | - | ?
COCCNC(=O)C1(C)CCCN(C(=O)c2c(F)ccc(C)c2F)C1 (stereo not given) | . | . | - | . | . | .
COc1ccc(CCNC(=O)c2cc(S(=O)(=O)N(C)c3ccccc3)ccc2Cl)cc1 | - | - | 15µM | ? | - | -
COc1cccc(N2CCN(C(=S)Nc3ccc(C)cc3C)CC2)c1 | . | . | - | - | . | -
COCCNc1nc(Nc2ccc(C(=O)OC)cc2)c2sccc2n1 | . | . | - | . | . | .
CCN(C(=O)CSc1nc2ccccc2n1CC(=O)Nc1ccccc1C)c1ccccc1 | - | - | . | - | - | .
Cc1cccc(-n2c(CCc3ccccc3)nnc2SCC(=O)c2ccccc2)c1 | - | ? | - | ? | - | 50µM
O=C(NC(=S)Nc1ncccn1)c1ccc(F)cc1 | . | . | - | - | . | 16µM
COc1ccc(NC(=O)c2ccc(-c3ccc(-c4noc(C)n4)cc3C)cc2)cc1N1CCN(C)CC1 | ? | ? | - | - | - | 31.6µM
Oc1[nH]c2ccccc2c1N=Nc1ccc(F)cc1 | - | 2µM | - | - | - | -
CC(C)(C)C(=O)NC(=S)Nc1sc2c(c1C(N)=O)CCC2 | - | - | ? | - | - | 45µM
Cc1cc(O)c(C(C)C)cc1NC(=O)Nc1cc(Cl)ccc1Cl | . | . | - | - | . | .
CCCCCCCCCC[Si](C)(C)CCC(=O)NC(Cc1ccc(C)cc1)c1ccccc1 (stereo not given) | - | - | . | - | - | .
SMILES | Tau fluor counter | Tau fibril ThT | PLK1 PBD inh | VDR inhibitor | Tau FP inhib | Sfp inh
CCC(C)NC(=O)c1ccc(CS(=O)(=O)c2ccc(OC)cc2)o1 (stereo not given) | - | - | - | - | - | -
C[C@H]1OC(OC2C(O)[C@@H](O)C(OC3C(O)[C@@H](O)C(O)O[C@@H]3CO)O[C@@H]2CO)[C@H](O)C(O)C1N[C@H]1C=C(CO)[C@@H](O)[C@H](O)C1O (stereo not given in full) | - | - | . | - | - | -
Cc1ccc(N/N=C2\CS(=O)(=O)N(C)c3ccsc32)cc1 | - | - | - | ? | - | -
COc1ccc(/C=N/N=C/c2ccc(OC)cc2)cc1 | . | . | - | - | . | -
O=C1NC(=S)SC1=C1CCCC1 | - | ? | ? | - | ? | 40µM
Cn1cccc1/C=C1\SC(=S)N(NC(=O)c2ccc(F)cc2)C1=O | ? | 3.55µM | - | - | - | -
Oc1ccc2ccccc2c1/C=N/c1nc2c(s1)CCCC2 | ? | 31.6µM | 13.4µM | - | ? | -
O=C1c2ccccc2S(=O)N1c1cccc(F)c1 (stereo not given) | . | . | 24µM | . | . | .
Cc1ccc(-n2ncc3c(Nc4ccc5c(c4)OCCO5)ncnc32)cc1Cl | ? | ? | . | - | - | .
O=C(NCCOc1ccccc1)C1Nc2ccc(C(F)(F)F)cc2C2c3ccccc3CC12 (stereo not given) | . | . | - | - | . | .
COC(=O)c1c(NC(=O)CS(=O)(=O)c2ccc(C)cc2)sc2c1CCCCC2 | - | - | . | - | - | .
CCOc1ccccc1NC(=O)c1cnn2c(C(F)F)cc(-c3ccccc3)nc12 | - | ? | . | - | - | .
Cc1cc(C)cc(C(=O)N(Cc2nc(-c3ccc(Cl)cc3)no2)C(C)C)c1 | - | - | . | - | - | .
C#CCOc1ccc(/C=C2/C(=O)NN(c3ccc(F)cc3)C2=O)cc1OC | . | . | 12µM | - | . | -
O=[N+]([O-])c1nn(-c2ccc3c(c2)OCCO3)n(O)c1=Nc1ccccc1 | - | - | - | - | - | -
CCSc1ncc(/C=N/Nc2ccc(Cl)cc2)n1C | 6.3µM[quencher] | 7.9µM | - | - | - | 28µM
CNc1nc(C)c([N+](=O)[O-])c(Nc2ccc(OC)cc2)n1 | . | . | 12µM | ? | . | -
Cc1cc(O)ccc1N/C=C1\CCCC1=O | - | 28µM | - | - | ? | ?
Cc1cc2cc(C(c3nnnn3C3CCCC3)N(Cc3cccnc3)Cc3ccco3)c(=O)[nH]c2cc1C (stereo not given) | - | ? | - | - | - | 56µM
CC(C)CC(=O)Nc1nnc(S(=O)(=O)N2CCc3ccccc32)s1 | ? | 2.2µM | - | - | - | -
O=C1/C(=C/c2cccc(Cl)c2)CSc2sccc21 | - | - | - | - | - | -
O=c1c(-c2cc(F)cc(F)c2)nc2cnc(N3CCOCC3)nc2n1CCc1ccccc1 | . | . | . | - | . | -
Cn1c(=O)c([N+](=O)[O-])c(-n2cnc3ccccc32)c2ccccc21 | - | ? | - | 20µM | - | ?
COc1ccc(N=C2C(=Nc3ccc(OC)cc3)N(c3ccc(OC)cc3)C(=S)N2C(=O)c2ccc(OC)cc2)cc1 | - | 28µM | - | ? | - | -
CC(C)CNS(=O)(=O)c1ccc(CCC(=O)NCc2ccco2)cc1 | - | ? | - | - | ? | 40µM
SMILES | Tau fluor counter | Tau fibril ThT | PLK1 PBD inh | VDR inhibitor | Tau FP inhib | Sfp inh
Cc1ccc(C)c(S(=O)(=O)/N=C2\C=C(NS(=O)(=O)c3ccccc3)C(=O)c3ccccc32)c1 | . | . | 27µM | - | . | -
Cc1ccc(C)c(NC(=O)CCN2C(=O)c3ccccc3Sc3ncccc32)c1 | - | - | . | - | - | .
O=C(c1ccc2nc(-c3ccco3)c(-c3ccco3)nc2c1)N1CCN(c2ncccn2)CC1 | - | ? | - | - | - | 14µM
Cc1ccc(S(=O)(=O)NCCC(=O)Nc2ccc(Cl)c(Cl)c2)cc1C | ? | - | - | - | 14.1µM | -
Cc1ccc(CNC(=O)C(=O)NCC(c2ccco2)S(=O)(=O)c2ccc(C)cc2)cc1 (stereo not given) | - | - | . | - | - | .
Cc1ccc2nc(-c3ccc(NS(=O)(=O)c4ccc(F)c(F)c4)cc3)sc2c1 | 10µM[quencher] | ? | - | - | ? | -
